From the supplement of paper PMC6555819

Key:
Test in all cases: PBM binding z-score (relative to random genomic background probes); higher = stronger binding; sequences stand for … in GC…GCGATTGACAGCGTAGAATGAAGG
[1] = test system: FXR:RXRa (NR concentration 270 nM, RXRa partner concentration 90 nM)
In short: (§1)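 Custom Agilent 4×180K protein-binding microarrays carried double-stranded probes, each with a 34-nt variable region. These regions held direct-repeat seeds, single-nucleotide variants, half-site ablations and random human genomic background sequences. Ligand-free nuclear receptor dimers were incubated on the arrays for 1 h, antibodies against each partner (one per run) detected binding, and scanned fluorescence was regression-normalized. Binding z-scores take the random background probes as reference.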

[2] = test system: LXRa:RXRa (NR concentration 270 nM, RXRa partner concentration 90 nM)
In short: as §1

[3] = test system: LXRa homodimer (NR concentration 270 nM)
In short: as §1

[4] = test system: LXRb:RXRa (NR concentration 270 nM, RXRa partner concentration 90 nM)
In short: as §1

[5] = test system: LXRb homodimer (NR concentration 270 nM)
In short: as §1

[6] = test system: PPARa:RXRa (NR concentration 270 nM, RXRa partner concentration 90 nM)
In short: as §1

[7] = test system: PPARg:RXRa (NR concentration 180 nM, RXRa partner concentration 90 nM)
In short: as §1

[8] = test system: PPARg:RXRa 270nM:90nM, anti-RXR (NR concentration 270 nM, RXRa partner concentration 90 nM)
In short: as §1

[9] = test system: PPARg:RXRa 30nM:10nM, anti-RXR (NR concentration 30 nM, RXRa partner concentration 10 nM)
In short: as §1

[10] = test system: PPARg:RXRa 90nM:30nM, anti-RXR (NR concentration 90 nM, RXRa partner concentration 30 nM)
In short: as §1

[11] = test system: PPARg:RXRa DBDmut IVT, anti-RXR (DBD mutation: RXRa K156A/R161A, NR concentration 270 nM, RXRa partner concentration 90 nM)
In short: as §1

[12] = test system: PPARg:RXRa IVT, anti-PPARg (NR concentration 270 nM, RXRa partner concentration 90 nM)
In short: as §1

[13] = test system: PPARg DBDmut:RXRa IVT, anti-PPARg (DBD mutation: PPARg1 K132A/R137A, NR concentration 270 nM, RXRa partner concentration 90 nM)
In short: as §1

[14] = test system: PPARg DBDmut IVT, anti-PPARg (DBD mutation: PPARg1 K132A/R137A, NR concentration 270 nM)
In short: as §1

[15] = test system: PPARg homodimer (NR concentration 180 nM)
In short: as §1

[16] = test system: PXR:RXRa (NR concentration 270 nM, RXRa partner concentration 90 nM)
In short: as §1

[17] = test system: PXR homodimer (NR concentration 270 nM)
In short: as §1

[18] = test system: RARa:RXR (NR concentration 270 nM, RXRa partner concentration 90 nM)
In short: as §1

[19] = test system: RARa homodimer (NR concentration 270 nM)
In short: as §1

[20] = test system: RARb:RXRa (NR concentration 270 nM, RXRa partner concentration 90 nM)
In short: as §1

Row | Sequence | PBM binding z-score [1] | PBM binding z-score [2] | PBM binding z-score [3] | PBM binding z-score [4] | PBM binding z-score [5] | PBM binding z-score [6] | PBM binding z-score [7] | PBM binding z-score [8] | PBM binding z-score [9] | PBM binding z-score [10] | PBM binding z-score [11] | PBM binding z-score [12] | PBM binding z-score [13] | PBM binding z-score [14] | PBM binding z-score [15] | PBM binding z-score [16] | PBM binding z-score [17] | PBM binding z-score [18] | PBM binding z-score [19] | PBM binding z-score [20]
1 | CCTGCTAGGTCATGGCCAGCTAATCTACAGTATG | 3.55 | 2.55 | 0.0955 | 1.76 | -0.401 | 3.99 | 2.7 | 3 | 0.634 | 2.16 | 4.25 | 3.91 | 0.0686 | -0.931 | 0.851 | 1.27 | -0.389 | 2.49 | -0.572 | 3.98
2 | CAAACTAGGTCACGAAAGGTCAAACTCGAATGAC | 7.61 | 8.32 | 8.55 | 7.66 | 3.3 | 6.75 | 10.5 | 8.69 | 6.95 | 8.93 | 8.89 | 8.97 | 2.74 | 2.02 | 5.15 | 7.23 | 4.8 | 7.97 | 4.28 | 5.84
3 | ATCTCTAGGTAAGAGTCAGTTCAGTGAAGAACGC | 0.322 | 0.41 | 0.44 | 0.262 | 0.685 | 0.413 | 0.239 | 1.03 | 0.45 | 0.958 | 1.76 | 1.41 | 0.489 | 0.902 | 1.16 | 0.741 | 1.13 | 0.349 | 1.11 | 0.454
4 | GGTACAGGGTCAGCTAGAGGCCAGAGTATGGAAA | 4.99 | 2.87 | -0.106 | 2.67 | -0.0836 | 4.62 | 4.12 | 3.78 | 0.502 | 2.27 | 0.482 | 2.29 | 0.521 | -0.216 | 2.93 | 3.37 | 0.15 | 4.88 | 0.0993 | 4.22
5 | TGAAAGAGGTTAAAGATCAGGGAACGTGGCGTCG | 3.91 | 3.07 | 0.208 | 2.03 | 0.261 | 4.59 | 4.87 | 5.44 | 3.46 | 5.15 | 0.975 | 2 | 0.776 | -0.385 | 1.36 | 2.29 | 0.0556 | 3.68 | 0.0643 | 2.67
6 | GCGACTGGGGCAAAGCATGTTACCATAAGGTTGG | -0.69 | -0.602 | -0.362 | -0.192 | -1.06 | 0.898 | 1.61 | 2.22 | 0.294 | 1.58 | 4.73 | 3.23 | -0.245 | -0.674 | 0.0632 | -0.48 | -0.713 | -0.255 | -1.06 | 0.551
7 | CGTCCAAGGTCAGAGAGGTCAGAGAATGCCGAGT | 6.45 | 5.34 | 3.4 | 4.53 | 0.508 | 5.1 | 3.75 | 4.28 | 1.33 | 3 | 2.84 | 3.53 | 0.0352 | -0.116 | 4.06 | 6.31 | 11.8 | 5.66 | 1.75 | 5.18
8 | TCTAGCAGGCCAGAGGGTCAGTCAAGAGGTACGG | 0.425 | 0.152 | -0.884 | 0.413 | -1.51 | 1.35 | 0.768 | 1.81 | 1.49 | 1.68 | 0.768 | 0.496 | -0.553 | -1.25 | 0.21 | 0.465 | -0.829 | 0.985 | -0.753 | 1.77
9 | CTGCCTAGGTCAGGGCCAGTATAGGAGGAACGTT | 1.28 | 1.01 | -0.475 | 0.634 | -1.25 | 1.88 | 0.668 | 0.916 | -0.35 | 0.272 | 1 | 1.46 | -0.75 | -0.806 | 0.559 | 0.208 | -0.739 | 0.901 | -0.655 | 3.38
10 | TCTAGTTGGTCACGGAGGTTACACACGACGGGTA | 1.01 | 1.19 | 0.54 | 1.12 | 0.211 | 1.96 | 1.7 | 2.35 | 3.22 | 2.73 | 2.33 | 2.95 | 0.625 | 0.671 | 1.64 | 1.53 | 0.58 | 1.77 | 0.623 | 2.42
11 | TCTAGTTGGCCAAAGGTCACACACTCGAAATGCG | 5.4 | 5.41 | 3.89 | 5.44 | 1.17 | 6.16 | 11 | 9.37 | 11.1 | 11.3 | 2.73 | 5.56 | 0.249 | 0.877 | 6.18 | 5.82 | 1.45 | 6.89 | 3.8 | 4.93
12 | CGTCCAAGCTCAGAGAGGTCAGTGAATGCCGAGT | 1.33 | 1.41 | 0.781 | 1.52 | -0.498 | 2.19 | -0.188 | 0.558 | -0.581 | -0.0568 | 0.269 | 0.153 | -0.648 | -1.03 | 2.06 | 2.96 | 0.893 | 2.85 | 0.843 | 2.82
13 | GGAACTAGGGCATTCGAGTTGATAGCATGGCGAT | 0.225 | 0.214 | -0.0911 | -0.433 | -0.474 | 2.54 | 3.49 | 3.04 | 0.86 | 1.91 | 7.47 | 7.05 | 0.246 | 1.27 | 0.796 | 1.44 | -0.109 | 0.587 | -0.515 | 0.965
14 | TCTCGGAGCACACGAAAGGTCAGAGCTCGACATC | 1.92 | 3.07 | 1.44 | 2.84 | -0.493 | 3.39 | 0.926 | 1.94 | 1.5 | 1.49 | 0.786 | 0.883 | -0.964 | -0.475 | 2.57 | 3.52 | -0.0353 | 4.12 | 0.999 | 3.45
15 | TCTCGGGGGACACGAAAGGTCAGAGCTCGACATC | 4.5 | 5.39 | 3.18 | 5.47 | 5.76 | 5.03 | 3.63 | 4.96 | 3.73 | 4.14 | 3.01 | 4.33 | 6.64 | 6.38 | 5.71 | 5.07 | 1.76 | 5.57 | 2.64 | 4.48
16 | ATCGAAAGGTCGAGGTGCGTATAGAGAAAGGGAA | 3.98 | 3.27 | -0.147 | 2.47 | 0.277 | 4.37 | 2.48 | 3.13 | 1.09 | 2.17 | -0.194 | 1.03 | 0.819 | 0.0547 | 1.09 | 2.33 | 0.0206 | 3.2 | 0.4 | 3.98
17 | TGAATGAGGTTATAAGATCTGGGAACGTTGCAAA | 1.32 | 1.03 | -0.215 | 1.06 | -0.0795 | 2.54 | 1.01 | 1.83 | 0.892 | 1.58 | 1.24 | 1.57 | 0.727 | -0.0307 | 0.305 | 0.714 | -0.0184 | 1.12 | 0.0804 | 1.07
18 | ACTAGCAGGCCAAGTTCGGGTCACTCAAACAAAG | 1.11 | 1.28 | 0.378 | 1.79 | -0.339 | 2.45 | 0.431 | 0.794 | -0.79 | 0.197 | 0.756 | 1.07 | -0.452 | -1 | 1.34 | 2.55 | 0.53 | 3.19 | -0.287 | 2.33
19 | CTACCAAGGTGAACAAGGTCGTTTATTACTATTC | 1.5 | 1.78 | 0.765 | 2.61 | -0.00441 | 2.46 | 1.06 | 1.2 | 0.0871 | 0.818 | 2.67 | 2.5 | 0.494 | 0.322 | 1.29 | 3.07 | 2.38 | 2.12 | 0.698 | 2.26
